Assay results published in PubChem BioAssay (NCATS).
“And” between values parts separate entries of the source, which are not always exact repeats. Equal values may be shown once. Results filed as inconclusive are left out. The source made the active and inactive calls. Calls follow the shape of the dose curve; as a rule, active = well fitted curve in the direction sought with a large enough effect; inconclusive = small, poorly fitted or top-dose-only effect, or another doubt; inactive = no such curve, though single readings can be large; an effect the other way counts as inactive or inconclusive.

Columns and labels:
[1] = Viability qHTS for spleen associated tyrosine kinase inhibitor (SYKi) naive MV4-11 cells (AID 1963823); also: potency is read from the fitted curve at half-maximal effect; nearly all actives have a fitted effect of over 40% in size
Summary of the method: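 qHTS, SYK inhibitor-naive MV4-11; 500 cells/well; 72 hr compound exposure, 37 C; CellTiter-Glo added, 10 min RT; luminescence read.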

[2] = Viability qHTS for spleen associated tyrosine kinase inhibitor (SYKi) drug resistant MV4-11 cells (AID 1963824); also: potency is read from the fitted curve at half-maximal effect; nearly all actives have a fitted effect of over 35% in size
Summary of the method: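 SYK inhibitor-resistant MV4-11 AML cells, 500 per well, added to predispensed compounds and incubated 72 hr at 37 C, 5% CO2. Viability measured by CellTiter-Glo luminescence after 10 min at room temperature.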

[3] = Quantitative highthroughput screen to assess conditional lethalithy of P12 Ichikawa cells grown in Human Plasma-Like Medium with dialyzed fetal bovine serum (HPLM+ds) (AID 1963879); conditions: Potency: viability; also: series mostly up to about 46 µM; nearly all actives have a fitted effect of over 35% in size
Summary of the method: (§1)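 Each medium arm—HPLM with 10% dialyzed FBS, or RPMI1640 with 5 mM glucose and 10% untreated or dialyzed FBS—was screened against an 11-point, 3-fold compound titration for 48 h at 37 °C, with CellTiter-Glo luminescence as endpoint.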

[4] = Cellular viability qHTS for adrenocortical cancer (ACC) cell line SW-13 (AID 1963989); conditions: SW-13 ACC cells viability, CellTiter-Glo, 48 h; activity (max response): hits give low values; also: potency is read from the fitted curve at half-maximal effect; nearly all actives have a fitted effect of over 65% in size
Summary of the method: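 Viability was read as CellTiter-Glo luminescence after 48 h compound treatment (up to 46 uM final) of SW-13 cells grown serum-free; titration curves were fit with a four-parameter logistic model to give IC50 and efficacy.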

[5] = Cellular viability qHTS for adrenocortical cancer (ACC) cell line NCI-H295R (AID 1963990); also: potency is read from the fitted curve at half-maximal effect; nearly all actives have a fitted effect of over 60% in size
Summary of the method: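 CellTiter-Glo ATP luminescence, read 48 h after compound addition, measured viability of NCI-H295R adrenocortical cells grown serum-free with ITS. Final concentrations spanned up to 46 uM. Data normalized to DMSO and doxorubicin, fitted for IC50 and maximal response.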

[6] = Quantitative highthroughput screen to assess conditional lethalithy of SEM cells grown in Human Plasma-Like Medium with dialyzed fetal bovine serum (HPLM+ds) (AID 1963882); also: potency is read from the fitted curve at half-maximal effect; nearly all actives have a fitted effect of over 35% in size
Summary of the method: as §1

[7] = Quantitative highthroughput screen to assess conditional lethalithy of SEM cells grown in RPMI1640 with unreated serum (RPMI+s) (AID 1963883); also: potency is read from the fitted curve at half-maximal effect; nearly all actives have a fitted effect of over 35% in size
Summary of the method: as §1

[8] = Quantitative highthroughput screen to assess conditional lethalithy of SEM cells grown in RPMI1640 with dialyzed fetal bovine serum (RPMI+ds) (AID 1963884)
Summary of the method: as §1

[9] = Quantitative highthroughput screen to assess conditional lethalithy of P12 Ichikawa cells grown in RPMI1640 with dialyzed fetal bovine serum (RPMI+ds) (AID 1963880); conditions: Potency: P12-Ichikawa viability; also: nearly all actives have a fitted effect of over 35% in size
Summary of the method: as §1

[10] = Quantitative highthroughput screen to assess conditional lethalithy of P12 Ichikawa cells grown in RPMI1640 with untreated serum (RPMI+s) (AID 1963881); conditions: Potency: viability
Summary of the method: as §1

Measured: Potency

COc1ccc(CCN(C)CCCOc2ccc(S(=O)(=O)c3[nH]c4ccccc4c3C(C)C)cc2)cc1OC
active: [1] 7.42 µM | [2] 6.61 µM | [4] 28.2 µM | [5] 11.2 µM
inactive: [3]

Nc1ncnc2c1c(-c1cnc3[nH]ccc3c1)nn2C1CCCC1
active: [1] 920 nM and 590 nM | [2] 1.16 µM and 1.18 µM | [6] 5.26 µM | [7] 3.72 µM | [8] 5.9 µM | [4] 5.01 µM

CCOc1ccn(-c2ccc(F)cc2)c(=O)c1C(=O)Nc1ccc(Oc2ccnc(N)c2Cl)c(F)c1
active: [1] 366 nM and 525 nM | [2] 580 nM and 1.05 µM | [6] 1.48 µM | [7] 3.32 µM | [8] 2.09 µM

CN1CCc2c(c3ccccc3n2Cc2ccc(C(=O)NO)cc2)C1
active: [1] 26.3 µM | [2] 14.8 µM | [10] 13.2 µM | [6] 11.8 µM | [5] 28.2 µM
inactive: [9]

Cc1cc(-c2nc3cc(F)ccc3s2)ccc1NC(=O)[C@@H](N)CCCCN
active: [1] 2.31 µM | [2] 2.59 µM | [4] 25.1 µM

CC(C)(O)CNc1ncc(-c2ccnc(Nc3ccncc3)n2)c(CC2CC2)n1
active: [1] 1.48 µM | [2] 1.18 µM | [4] 14.1 µM

CN(C)Cc1ccc(S(=O)(=O)n2ccc(/C=C/C(=O)NO)c2)cc1
active: [1] 3.32 µM | [2] 2.35 µM | [4] 12.6 µM
